Several values for one entry are separate records, joined by “and”; a condition that tells them apart may be missing. Identical values can stand only once. Activity calls are given as the source filed them.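 How the source made its calls, unless noted: active means thallium flux through the channel raised or lowered by more than 3 SD from vehicle-only wells, actives on both sides; inactive means the rest.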

Assay [1] is described as follows: P. berghei load reduction in hepatocytes – cell-based, HepG2, luciferase luminescence, HepG2 viability, primary screen (AID 624349; in the data active means parasite load remaining mostly below about 12%, no sharp cut-off; inactive means mostly above about 10%;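 further: 100% = mean of DMSO negative control wells on the same plate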). Particulars: P. berghei liver stage in HepG2, luciferase luminescence, concentration not given here; parasite load remaining: stronger effect = lower value; viability: measured here: HepG2 viability without parasites.
Assay [2] is described as follows: signal quenchers or enhancers, Cy5 substrate/SSB – biochemical, NIH Clinical Collection, E. coli SSB, artefact control for HCV NS3 helicase inhibitor project (AID 743268; call rule not given here). Particulars: Cy5-oligo bound E. coli SSB, fluorescence interference.
For assay [3], the system named is Hepatitis C virus NS3 helicase. In words: blockers of NS3h binding to DNA – biochemical, fluorescence polarization, NIH Clinical Collection, primary screen (AID 743270; call rule not given here). Particulars: NS3 helicase binding to Cy5-dT15 DNA, stronger effect = higher value, concentration not given here.
For assay [4], the target named is Single-stranded DNA-binding protein (Escherichia coli (strain K12)) (UniProt P0AGE0). In words: SSB-ssDNA binding inhibitors – biochemical, fluorescence polarization, NIH Clinical Collection, counter-screen for HCV NS3 helicase inhibitor project (AID 743271; in the data active means inhibition above about 28%). Particulars: E. coli SSB-DNA binding, stronger effect = higher value, concentration not given here.
Assay [5] in a line: compounds distorting NS3 helicase fluorescence signal – biochemical, NIH Clinical Collection, artefact control for HCV NS3 helicase inhibitor project (AID 743272; call rule not given here;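 further: HCV NS3 helicase with a Cy5 labelled single stranded DNA probe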). Conditions: fluorescence interference counterscreen, HCV NS3 helicase assay; stronger effect = lower value.
Assay [6] has as its system Neuropilin-2 / VEGF-C interaction (human). In words: small molecules blocking Neuropilin-2/VEGF-C interaction – biochemical, microplate binding format, z-score (AID 743281; call rule not given here). Particulars: microplate NRP2/VEGF-C binding assay; stronger effect = lower value.
Assay [7] is described as follows: modulation of C. elegans fzo-1 (AID 1259413; call rule not given here;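 further: fzo-1 mutant C. elegans worms in liquid wells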). Particulars: C. elegans fzo-1 modulator screen, mean read-out; stronger effect = higher value.
Assay [8] is described as follows: viability loss with induced miR-34 in A549 – imaging, A549 dox-inducible miR-34, nuclei and caspase counts, primary screen (AID 1347080;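 active means compounds whose cell count with miR-34 switched on is under 0.7 times the count with it off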). Particulars: A549 miR-34 inducible, Hoechst nuclei count, 48 h.
The subject of the next assay is F380Y. The assay is described as follows: BK channel mutant inhibitors and activators – cell-based, U2OS BacMam, thallium flux, beta subunits, selectivity assay, profiling panel (AID 1259406).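 Further: initial slope of Thallos dye fluorescence rise after thallium is added; log ratio against the mean of 0.3% DMSO vehicle wells on the same plate.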 Particulars: U2OS BacMam BK variants, at 30 µM.
A further assay deals with F380Y/beta1. The assay is described as above. Conditions: U2OS BacMam BK variants, at 30 µM.
Another assay has as its system F380Y/beta2Delta. Described as above. Particulars: U2OS BacMam BK variants, at 30 µM.
Another assay deals with F380Y/beta4. Described as above. Conditions: U2OS BacMam BK variants, at 30 µM.
Assay [9] addresses Calcium-activated potassium channel subunit alpha-1 (Homo sapiens) + Leucine-rich repeat-containing protein 26 (Homo sapiens) (UniProt Q12791+Q2I0M4). Described as above. Conditions: U2OS BacMam BK variants, F380Y/Slo1WT/gamma1, at 30 µM.
The subject of another assay is R275C. The description is as above. Particulars: U2OS BacMam BK variants, at 30 µM.
Another assay has as its system R275C/beta1. The description is as above. Conditions: U2OS BacMam BK variants, at 30 µM.
The next assay deals with R275C/beta2Delta. Described as above. Particulars: U2OS BacMam BK variants, at 30 µM.
The next assay relates to R275C/beta4. Described as above. Particulars: U2OS BacMam BK variants, at 30 µM.
A further assay deals with R275C/Slo1WT/beta2. The description is as above. Conditions: U2OS BacMam BK variants, at 30 µM.
A short description of assay [10]: galactose survival enhancers in mitochondrial complex I cybrids – cell-based, galactose medium, ATP luminescence, primary screen (AID 1645843;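 active means z-score of at least 1.8 in each of two replicates, scored against plate mean and spread of sample wells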;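 further: positive z means more ATP and so rescue of galactose-driven cybrid death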). Particulars: complex I mutant cybrid cells, 72 h, stronger effect = higher value.
Where [11] appears, read: measured here: relative caspase fold change +Dox/-Dox.
The mark [12] stands for this setting: measured here: total cells with miR-34 induction, stronger effect = lower value.
Setting [13] is: measured here: total cells without miR-34 induction.

Calcium-activated potassium channel subunit alpha-1 (Homo sapiens) + Leucine-rich repeat-containing protein 26 (Homo sapiens), sequence (Q2I0M4 whole entry, looked up, one chain of several): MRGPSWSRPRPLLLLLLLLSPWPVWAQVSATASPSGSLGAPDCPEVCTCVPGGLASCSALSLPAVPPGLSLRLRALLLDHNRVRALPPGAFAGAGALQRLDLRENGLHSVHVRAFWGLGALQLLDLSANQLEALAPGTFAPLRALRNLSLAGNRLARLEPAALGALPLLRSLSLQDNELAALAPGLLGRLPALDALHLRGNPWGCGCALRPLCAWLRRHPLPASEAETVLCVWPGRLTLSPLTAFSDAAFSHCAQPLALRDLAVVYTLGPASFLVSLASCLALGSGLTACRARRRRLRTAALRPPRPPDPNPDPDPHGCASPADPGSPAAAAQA

As for `CC(C)[C@]12O[C@H]1[C@@H]1O[C@]13[C@]1(O[C@H]1C[C@H]1C4=C(CC[C@@]13C)C(=O)OC4)[C@@H]2O`, the parasite load remaining in assay [1] was 122% (inactive). Moreover, the viability in assay [1] turned out to be 67.7%. The fluorescence ratio is 1.04 (inactive) in assay [2] and 1.03 (inactive) in assay [5]. In addition, the inhibition in assay [3] is -2.77% (inactive); in assay [4], -6.26% (inactive). Moreover, the z-score in assay [6] is 0.859 (inactive). For the same compound, the mean signal in assay [7] is 159 (inactive). Also, the fold change in assay [8] (stronger effect = lower value) was 1.04 (inactive); in [8] (setting [11]) it was 1.51. Further, the figures for the cell count in [8] (setting [12]) and in assay [8] (setting [13]) were 1360 and 1300, respectively. Further, the log fold change Tl+ flux in the assay with F380Y was -0.0264 (inactive); in the assay with F380Y/beta1, -0.0154 (inactive); in the assay with F380Y/beta2Delta it was -0.0407 (inactive); in the assay on F380Y/beta4, 0.00828 (inactive); in [9], 0.0324 (inactive); in the assay with R275C it was -0.0177 (inactive). Besides, the log fold change Tl+ flux with R275C/beta1 was 0.0288 (inactive); with R275C/beta2Delta, 0.0395 (inactive); in the assay with R275C/beta4, 0.0135 (inactive); in the assay on R275C/Slo1WT/beta2, 0.00131 (inactive).

`CC[C@@H](C(N)=O)N1CCCC1=O`: the parasite load remaining in assay [1] is 91.8% (inactive) and 41.8% (inactive). For the same compound, the viability in assay [1] was 70% and 106%. The fluorescence ratio in assay [2] was 1.01 (inactive); in assay [5] it was 1.02 (inactive). Further, the inhibition in assay [3] is 7.52% (inactive); in assay [4] it was 9.91% (inactive). Also, the z-score in [6] is -0.78 (inactive); in assay [10] it was 0.685 (inactive) and 0.535 (inactive). Also, the mean signal in [7] was 234 (inactive). The fold change was 1.08 (inactive) and 0.876 (inactive) in assay [8] (stronger effect = lower value); 1.59 and 0.289 in assay [8] (setting [11]). Moreover, the cell count in assay [8] (setting [12]) is 11300 and 10400; in [8] (setting [13]), 10400 and 11900. The log fold change Tl+ flux in the assay on F380Y was -0.0178 (inactive); in the assay on F380Y/beta1, -0.022 (inactive); in the assay on F380Y/beta2Delta, -0.0158 (inactive); with F380Y/beta4, 0.0243 (inactive); in assay [9], -0.0482 (inactive); with R275C, 0.037 (inactive). For the same compound, the log fold change Tl+ flux is -0.0285 (inactive) in the assay on R275C/beta1, -0.00577 (inactive) in the assay with R275C/beta2Delta, -0.0209 (inactive) in the assay on R275C/beta4 and -0.0311 (inactive) in the assay with R275C/Slo1WT/beta2.

On to `Cc1ccc(-c2nc3ccc(C)cn3c2CC(=O)N(C)C)cc1`, for which the parasite load remaining in assay [1] was 37% (inactive) and 120% (inactive). Also, in assay [1], the viability was 80.3% and 64.4%. In addition, the fluorescence ratio in assay [2] is 1.04 (inactive); in [5], 1.01 (inactive). Moreover, the values for the inhibition in assay [3] and in assay [4] were -1.98% (inactive) and -2.41% (inactive), respectively. Moreover, the z-score is -0.569 (inactive) in [6] and 1.03 (inactive) in assay [10]. For the same compound, in assay [7], the mean signal is 258 (inactive). Further, the fold change was 0.956 (inactive) in assay [8] (stronger effect = lower value) and 2.59 in assay [8] (setting [11]). For the same compound, the cell count in assay [8] (setting [12]) worked out at 9130; in assay [8] (setting [13]), 9550. In addition, the log fold change Tl+ flux is -0.0187 (inactive) in the assay on F380Y; 0.0272 (inactive) in the assay with F380Y/beta1; 0.00568 (inactive) in the assay on F380Y/beta2Delta; -0.00795 (inactive) in the assay with F380Y/beta4; -0.0144 (inactive) in assay [9]; -0.0227 (inactive) in the assay with R275C. Moreover, the log fold change Tl+ flux in the assay with R275C/beta1 is -0.0502 (inactive); with R275C/beta2Delta it was -0.00561 (inactive); in the assay on R275C/beta4, 0.00879 (inactive); in the assay with R275C/Slo1WT/beta2, 0.00818 (inactive).

For the compound `C[C@]12CC(=CO)C(=O)C[C@@H]1CC[C@@H]1[C@@H]2CC[C@@]2(C)[C@H]1CC[C@]2(C)O`, the parasite load remaining in [1] is 62.4% (inactive). For the same compound, the viability in [1] was 66.1%. The values for the fluorescence ratio in assay [2] and in assay [5] were 1.04 (inactive) and 1.01 (inactive), respectively. Further, the figures for the inhibition in assay [3] and in [4] were 5.15% (inactive) and 3.75% (inactive), respectively. Also, the log fold change Tl+ flux in the assay on F380Y was 0.111 (active); with F380Y/beta1 it was 0.204 (active); in the assay on F380Y/beta2Delta, 0.171 (active); in the assay on F380Y/beta4 it was 0.113 (active); in [9], 0.208 (active); in the assay on R275C, 0.0626 (inactive). Also, the log fold change Tl+ flux is 0.301 (active) in the assay on R275C/beta1, 0.261 (active) in the assay with R275C/beta2Delta, 0.148 (active) in the assay on R275C/beta4 and 0.0227 (inactive) with R275C/Slo1WT/beta2.

The values above are taken from PubChem BioAssay.
